Bioassay records as filed in PubChem.
The list is not random: actives were taken first. Their share in the collection is about 21%.
Pf growth 96h: inhibits malaria parasite growth, 96 h; 6.9% of 320,000 active; P. falciparum luciferase reporter growth, 96 h; Potency, µM (doses to about 28.7 µM), usual class: inhibitors; AID 504834
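Plates of compound plus infected erythrocytes (2% hematocrit, 0.05% parasitemia final) incubate 96 hours, 37 C, 5% CO2. Detection reagent added; reduced luminescence from the parasites' luciferase reporter flags inhibition.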
FBPA Giardia inh: blocks Giardia fructose-bisphosphate aldolase activity. purified Giardia FBPA. 0.71% of 290,000 active. Potency, µM (highest dose often 59.6 µM), usual class: inhibitors; also: nearly all actives have a fitted effect of over 55% in size
Target sequence (A8B2U2 whole entry, looked up): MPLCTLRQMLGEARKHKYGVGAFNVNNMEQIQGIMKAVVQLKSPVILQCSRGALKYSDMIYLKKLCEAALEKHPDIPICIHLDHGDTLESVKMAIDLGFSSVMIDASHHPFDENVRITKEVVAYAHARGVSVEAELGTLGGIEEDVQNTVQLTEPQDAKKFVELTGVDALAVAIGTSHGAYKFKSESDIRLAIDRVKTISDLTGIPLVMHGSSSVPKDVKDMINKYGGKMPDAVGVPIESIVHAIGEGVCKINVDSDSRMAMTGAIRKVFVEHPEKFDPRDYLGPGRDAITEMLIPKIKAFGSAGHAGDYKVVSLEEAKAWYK
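40 nM FBPA preincubated 10 min at RT with compound (up to 57.5 uM final), then substrate plus GAPDH/TPI/NAD/arsenate coupling and diaphorase/resazurin added. Fluorescence read after 20 min at RT, 525/598 nm.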
CHX counter: counter-screen for Shiga toxin inhibitors: cycloheximide protein synthesis inhibition; 12% of 300,000 active; cell reporter, cycloheximide protein synthesis inhibition counterscreen; max response, %; in the data active = max response mostly above about 13%, no sharp cut-off; inactive = mostly below about 14%; also: read at 38.3 µM for the half of the compounds with a filed dose
Shiga inhibitor: blocks Shiga toxin action in Vero cells; Vero cells, Shiga toxin protein synthesis inhibition reporter; inhibition, % at 38.7 µM; 9.2% of 290,000 active; AID 2315; in the data active = inhibition mostly above about 28%, no sharp cut-off; inactive = mostly below about 43%
Pf growth 48h: inhibits P. falciparum growth in the first generation, 48 h. P. falciparum luciferase growth in erythrocytes, 48 h. Potency, µM (titrated, usually from 28.7 µM), hits mostly inhibitors. 5.9% of 310,000 active
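A one-generation exposure of luciferase-tagged malaria parasites in RPMI 1640/Albumax erythrocyte culture, 37 C and 5% CO2. Inhibition is inferred from decreased luminescence after adding detection reagent.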
NS1 function inh: influenza NS1 inhibition; Potency, µM (highest dose often 46.1 µM); 0.4% of 270,000 active; AID 2326; calls by dose curve; also: actives are rising curves; nearly all actives have a fitted effect of over 50% in size
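Growth recovery, yeast-based: influenza A NS1 expressed in S. cerevisiae causes slow growth, and suppressors are detected by OD600. The parent strain without NS1 is used as positive control.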
Hits are given with their value; [ ] = remark or other dose. Unless noted, calls follow the shape of the dose curve; as a rule, active = well fitted curve in the direction sought with a large enough effect; inconclusive = small, poorly fitted or top-dose-only effect, or another doubt; inactive = no such curve, though single readings can be large; an effect the other way counts as inactive or inconclusive.

`Cc1ccc(NC(=O)C(C)OC(=O)Cn2cnc3ccccc3c2=O)cc1` (configuration not stated) gave Pf growth 96h inactive and Pf growth 48h inactive.
`COC(=O)c1ccccc1C(=O)N1CCCC(CNC(=O)c2ccc(F)cc2)C1` (configuration not stated) gave Pf growth 96h inactive, FBPA Giardia inh inactive, CHX counter 11.5, Shiga inhibitor inactive, Pf growth 48h inactive and NS1 function inh inactive.
For CCC(CC)NC(=O)CON=C1c2ccccc2-c2ccccc21 the results were Pf growth 96h 13µM, FBPA Giardia inh inactive, CHX counter inactive, Shiga inhibitor inactive, Pf growth 48h 13µM and NS1 function inh inactive.
Screening COc1ccccc1CNc1ccnc(-c2ccccc2CN(C)C)n1 returned FBPA Giardia inh inactive.
Screening c1cc2nnnn2nc1N1CCCCC1 returned Pf growth 96h inactive[5.75 µM], FBPA Giardia inh inactive, CHX counter inactive, Shiga inhibitor inactive, Pf growth 48h inactive and NS1 function inh inactive.
`O=C(N[C@@H](c1ccccc1)[C@@H]1C[C@H]1C(=O)NCc1ccccc1)OCc1ccccc1` gave FBPA Giardia inh inactive.
For Nn1c(CSc2ccccn2)nc2ccccc2c1=O the results were Pf growth 96h inconclusive, FBPA Giardia inh inactive, CHX counter 44, Shiga inhibitor 83 and NS1 function inh inactive.
`S=C(NNc1ccc2ccccc2c1)NC1CCCCC1` gave Pf growth 96h inactive, FBPA Giardia inh inactive, CHX counter 49, Shiga inhibitor 61, Pf growth 48h inactive and NS1 function inh inactive.
`COc1cc(NC(=O)c2cc(OC)c(OC)c(OC)c2)ccc1NC(=O)c1cccs1` gave Pf growth 96h inconclusive, CHX counter inactive, Shiga inhibitor inactive, Pf growth 48h inactive and NS1 function inh inactive.
Screening Cc1cccc(NC(=O)Nc2cccc3ccccc23)c1 returned Pf growth 96h inactive, CHX counter inactive, Shiga inhibitor inactive, Pf growth 48h inactive and NS1 function inh inactive.
Screening O=C(Nc1ccc(Cl)c(Cl)c1)Nc1ccccc1C(=O)O returned Pf growth 96h inactive, FBPA Giardia inh inactive, CHX counter 30, Shiga inhibitor inactive, Pf growth 48h inactive and NS1 function inh inactive.
Screening COC(=O)c1cc(-c2ccc(Cl)cc2Cl)n[nH]1 returned Pf growth 96h inactive, FBPA Giardia inh inactive, CHX counter 29, Shiga inhibitor 63 and Pf growth 48h inactive.
`COc1cc(NC(=O)C2CC(=O)N(Cc3ccco3)C2)c(OC)cc1Cl` (configuration not stated) gave Pf growth 96h inactive and Pf growth 48h inactive.
Cc1ccc(C(=O)/C=C/Nc2cccc([N+](=O)[O-])c2)o1 was read as Pf growth 96h inconclusive, FBPA Giardia inh inactive, CHX counter 64, Shiga inhibitor 63, Pf growth 48h inactive and NS1 function inh inactive.
For CC1CCN(S(=O)(=O)N2CCCC(C(=O)NCc3ccccc3Cl)C2)CC1 (configuration not stated) the results were Pf growth 96h inactive, FBPA Giardia inh inactive, CHX counter inactive, Shiga inhibitor inactive, Pf growth 48h inactive and NS1 function inh inactive.
`Cc1ccc2c(c1)C(=C(C#N)C#N)C(=O)N2CCN1CCCCC1` gave Pf growth 96h inactive, FBPA Giardia inh inconclusive, CHX counter inactive, Shiga inhibitor inactive, Pf growth 48h inconclusive and NS1 function inh inactive.
For COc1ccc(N2C(=O)CSC23C(=O)N(CC(=O)NC2CCCC2)c2ccccc23)cc1 (configuration not stated) the results were Pf growth 96h 8.28µM, FBPA Giardia inh inactive, CHX counter inactive, Shiga inhibitor inactive, Pf growth 48h inactive and NS1 function inh inactive.
Screening CC(C)(C)c1nn(-c2ccccc2)c2[nH]c(=O)c(CNCc3ccc4c(c3)OCO4)cc12 returned Pf growth 96h 0.33µM, FBPA Giardia inh inactive, CHX counter inactive, Shiga inhibitor inactive and NS1 function inh inactive.
